According to PubChem BioAssay (NCATS):
Activity calls are given as the source filed them. Entries that show only a call come without a potency. Calls follow the shape of the dose curve; as a rule, active = well fitted inhibition curve with a large enough effect; inconclusive = small, poorly fitted or top-dose-only effect; inactive = no such curve, though single readings can be large or run the other way.

target: Single-stranded DNA cytosine deaminase (Homo sapiens) (UniProt Q9GZX7); assay: Validation qHTS assay for inhibitors of Activation Induced Cytidine Deaminase (AID): AID signal (AID 1347429); conditions: Recombinant AID, FRET ssDNA deamination with UDG, fluorescence; series mostly up to 115 µM
Source text: Assay Provider (PI) Patricia Gearhart Ph.D. National Institute on Aging National Institute of Health (NIH), Bethesda, MD Assay Provider (PI) Rahul Kohli Ph.D. Perelman School of Medicine University of Pennsylvania, Philadelphia, PA Activation-Induced Deaminase (AID) is a cytosine deaminase which converts cytosine into uracil within stretches of ssDNA. The presence of uracil in DNA initiates a cascade of mutagenic DNA repair to introduce point mutations and DNA double strand breaks. Specific targeting of AID to the immunoglobulin heavy chain loci (Igh) promotes mutagenesis in the antibody variable region for somatic hypermutation (SHM) or switch regions leading to class switch recombination (CSR). However, AID also plays a role in accumulating unnecessary mutations across the genome. Mis-targeting of AID results in the initiation of tumor development and leads to greater drug resistance among cancer cells when continually expressed. To identify an AID inhibitor, a small molecule library will be screened in collaboration with NCATS core facility at NIH. To confirm biological function, inhibitors will be examined in an in vitro murine B-cell activation assay and subsequent secondary validation screens. Top molecules will be further screened to identify inhibitory efficacy against a wild type primary splenocytes assay. Using these approaches, we hope to identify a small molecule with great efficacy and low toxicity for use as a molecular probe to further characterize AID's intricacies, or even as a therapeutic. A FRET based analysis of cytosine deamination, was developed to identify potential inhibitors of AID catalytic activity. This screen has two signal output, Read 1 evaluates the AID inhibition response. The second readout (Read 2) evaluates UDG response and is uses as a counterscreen to exclude false positive inhibitors. Inhibition in AID and inactivity in the UDG signal is the desired outcome for this assay.
PROTOCOL TABLE SEQUENCE No. (e.g., 1, 2, 3, etc.); […] (e.g., Cells, Incubation, Reagent, etc.); VALUE; DESCRIPTION 1a; Reagent; 3 uL; [4/3x] […] 250 nM DJC20 / 250 nM DJC23 [Substrate] 5; Time; 4 hr; incubation at room temperature 6; Reagent; 4 uL; [2x] 250 mM NaOH 7; Time; 15 sec; centrifuge at 1000 rpm 8; Time; 30 min; incubation at room temperature 9a; Detection; fluorescence (Read 1: AID); EnVision (PerkinElmer) plate reader, 540 excitation and 590 emission filters 9b; Detection; fluorescence (Read 2: UDG); EnVision (PerkinElmer) plate reader, 560 excitation and 665 emission filters NOTES (numbers refer to sequence above) 1a; Reagents were dispensed in a medium-binding black solid-bottom Greiner plates (789176F) using a BioRptr liquid dispenser. Dispense 3 uL of [4/3x] 1 uM AID (provided by Kohli lab) and [4/3x] 2 U/mL UDG (NEB M0280L) into columns 1, 2, 5 to 48. 1b; Dispense 3 uL of [4/3x] 2 U/mL UDG into column 3. 1c; Dispense 3 uL of [4/3x] 1 uM AID into column 4. 2a; Compound ([…] [uM] (0.64; 3.2; 16; 80; 400; 2,000; 10,000; 20,000) double pin-transferred (Dip Factor = 2) using the Kalypsys (Wako USA) pintool equipped with a 1536 pinhead for a final concentration range of 7.32 nM - 114 uM. 2b; 10 mM Aurintricarboxylic Acid (Sigma A1895) (ATA, 8-point, n = 2, 1:2.5 dilution in column 2) double pin-transferred (Dip Factor = 2) using the Kalypsys (Wako USA) pintool equipped with a 1536 pinhead for a [final] range of 186 nM - 114 uM. 3; Room temperature incubation. 4; Dispense 1 uL of substrate mixture from the Kohli lab [4x] […] DJC20 and [4x] 250 nM DJC23 into columns 1 to 48 . 5; Room temperature incubation. 6; Dispense 4 uL of substrate mixture [2x] 250 mM NaOH into columns 1 to 48. 7; Centrifugation step to remove bubbles. 8; Room temperature incubation 9a; Fluorescence signal (column label AID) was read using the EnVision plate reader. Excitation filter = 540(8) nm, barcode = 311; Emission filter = 590(20) nm, barcode = 217; Mirror = D555, barcode = 405. […]
Potency is read from the fitted curve at half-maximal effect.

Chain of Single-stranded DNA cytosine deaminase (Homo sapiens) (Q9GZX7 whole entry, looked up): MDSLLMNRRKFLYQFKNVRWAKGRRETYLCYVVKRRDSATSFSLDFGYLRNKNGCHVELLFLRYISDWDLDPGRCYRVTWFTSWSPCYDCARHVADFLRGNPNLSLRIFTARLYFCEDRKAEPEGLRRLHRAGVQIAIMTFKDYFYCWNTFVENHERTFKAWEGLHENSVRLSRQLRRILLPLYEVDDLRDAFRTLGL

SMILES | Potency
NNC(=O)c1ccc(O)cc1 | inactive
C[N+](C)(C)CCOC(=O)CBr | inactive
NNC(N)=O | inactive
CN1CCc2cccc(Cl)c2CC1 | inactive
N[C@@H](Cn1ccc(=O)[nH]c1=O)C(=O)O | inactive
NC(Cc1cc(O)c(O)cc1O)C(=O)O (stereo not given) | 3.98 µM (active)
OCc1cnc[nH]1 | inactive
N=C(N)c1ccc(CS(=O)(=O)F)cc1 | inactive
NC(=O)CI | inactive
CCCN(CCC)[C@@H]1CCc2cccc(O)c2C1 | inactive
CC(N)[C@H](O)c1ccc(O)c(O)c1 (stereo not given in full) | inactive
CCCN(CCC)C1Cc2cc(OC)c(OC)cc2C1 | inactive
NC(=O)c1cc(N2CC2)c([N+](=O)[O-])cc1[N+](=O)[O-] | inactive
C[Se]C[C@H](N)C(=O)O | inactive
Nc1ccc(CCN2CCN(c3cccc(C(F)(F)F)c3)CC2)cc1 | inactive
Cc1cc([C@@H]2CCCN2C)on1 | inactive
COc1ccc2[nH]cc(CCN)c2c1 | inactive
CCCN1CCc2cccc3c2[C@H]1Cc1ccc(O)c(O)c1-3 | inactive
CC(N)Cc1c[nH]c2ccc(O)cc12 (stereo not given) | inactive
C#CCN[C@H](C)Cc1ccccc1 | inactive

SMILES | Potency
CCCCCCC(C)(C)c1ccc([C@@H]2C[C@H](O)CC[C@H]2CCCO)c(O)c1 | inactive
CN(N=O)c1cc(O)ccc1O | inactive
Clc1ccc(N2CC3CCC(C2)N3)nn1 | inactive
NC(=O)c1ccc(OCC(O)CN2CC=C(c3ccc(F)cc3)CC2)cc1 (stereo not given) | inactive
COc1ccc2c(c1)C13CCCCC1C(C2)N(C)CC3 (stereo not given) | inactive
O=C(O)c1cc[c]([Hg][Cl])cc1 | inactive
CO[C@H]1CC=C2CCN3CCC4=C(CC(=O)OC4)[C@]23C1 | inactive
CCCN(CCC)C1CCc2cccc(O)c2C1 (stereo not given) | inactive
CCCn1c(=O)c2[nH]c(C3CCCC3)nc2n(CCCOC(=O)c2ccc(S(=O)(=O)F)cc2)c1=O | inactive
CC(=O)c1c(O)c(C)c(O)c(Cc2c(O)c3c(c(C(=O)/C=C/c4ccccc4)c2O)OC(C)(C)C=C3)c1O | 31.6 µM (active)
CC(=O)NBr | inactive
CCCC[N+]1(C)C2CC(OC(=O)[C@H](CO)c3ccccc3)CC1C1OC12 (stereo not given in full) | inactive
CCNC(=O)[C@H]1O[C@@H](n2cnc3c(N)ncnc32)[C@H](O)[C@@H]1O | inactive
CCCN(CCC)[C@H]1CCc2c(F)ccc(O)c2C1 | inactive
C=CCN1C[C@@H](C)N([C@H](c2ccc(C(=O)N(CC)CC)cc2)c2cccc(OC)c2)C[C@@H]1C | inactive
N#CCCN | inactive
C[C@@H]1[C@@H]2Cc3ccc(O)cc3[C@@]1(C)CCN2CC1CC1 | inactive
CC(=O)OCC1=C(C(=O)O)N2C(=O)[C@@H](NC(=O)CCC[C@@H](N)C(=O)O)[C@H]2SC1 | inactive
CCCn1c(C)c(C(=O)c2ccc3ccccc3c2)c2ccccc21 | inactive
CCN(CCCl)Cc1ccccc1Br | inactive
